Experimental data reported in PubChem BioAssay (NCATS).
Records with an inconclusive call do not appear. Calls of active or inactive are those of the source. Calls follow the shape of the dose curve; as a rule, active = well fitted curve in the direction sought with a large enough effect; inconclusive = small, poorly fitted or top-dose-only effect, or another doubt; inactive = no such curve, though single readings can be large; an effect the other way counts as inactive or inconclusive.

Experiment: qHTS of pediatric cancer cell lines to identify multiple opportunities for drug repurposing: Primary screen for LAN-5 cells (AID 1347100)
Settings: LAN-5 neuroblastoma viability, CellTiter-Glo luminescence, 48 h; series mostly up to 46 µM
Method in brief: (§1)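 Cells (500-1,000/well) rested 5 h, then received compounds for 48 h; metabolically active cells were measured by CellTiter-Glo luminescence. Final concentrations spanned up to 46 µM (MIPE, 11-point) or 0.59 nM-46 µM (NPC, 8-point) in primary screens, 11-point in follow-ups.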
Potency is read from the fitted curve at half-maximal effect.

| Structure (SMILES) | Potency |
| --- | --- |
| CCCn1c(=O)c2[nH]c(-c3cnn(Cc4cccc(C(F)(F)F)c4)c3)nc2n(CC)c1=O | inactive |
| Cc1ccc2nc(NC(=O)CSc3nc4c(c(=O)n3-c3ccccc3)SCC4)sc2c1 | 14.8 µM (active) |
| CCN(CC)CCNC(=O)c1ccc2nc(-c3ccccc3)c(-c3ccc(CN4CCC(n5c(=O)[nH]c6ccccc65)CC4)cc3)nc2c1 | 5.9 µM (active) |
| COC(=O)Nc1nc2ccc(C(=O)c3ccc(F)cc3)cc2[nH]1 | 0.209 µM (active) |
| CNC(=O)c1ccc(-c2cnc3ncc(Cc4ccc5ncccc5c4)n3n2)cc1F | inactive |
| COc1cc2c(NC3CCN(C(C)C)CC3)nc(C3CCCCC3)nc2cc1OCCCN1CCCC1 | 20.9 µM (active) |
| Cc1cnc(-c2cnc(NCCNc3ccc(C#N)cn3)nc2-c2ccc(Cl)cc2Cl)[nH]1 | inactive |
| COc1ccc(CC2SC(=O)NC2=O)cc1C(=O)NCc1ccc(C(F)(F)F)cc1 (stereo not given) | inactive |
| Fc1cc(-c2cccc3ncc(-c4cnn(C5CCNCC5)c4)nc23)cc(F)c1CN1CCOCC1 | 26.4 µM (active) |
| Cc1cn2c(-c3cn[nH]c3)cnc2c(Nc2ccc(C(=O)N3CCNCC3)cc2F)n1 | 16.6 µM (active) |
| COc1cc2c(Nc3ccc(NC(=O)c4ccccc4)cc3)ncnc2cc1OCCCN1CCOCC1 | 0.743 µM (active) |
| CCN(CC)CCCCNc1ncc2cc(-c3cc(OC)cc(OC)c3)c(NC(=O)NC(C)(C)C)nc2n1 | 18.7 µM (active) |
| CN(C1CCc2c(c3ccccc3n2CC(=O)O)C1)S(=O)(=O)c1ccc(F)cc1 (stereo not given) | 5.26 µM (active) |
| Cn1c(CNc2ccc(C(=N)N)cc2)nc2cc(C(=O)N(CCC(=O)O)c3ccccn3)ccc21 | inactive |
| CC[C@H](CO)Nc1nc(NCc2ccccc2)c2ncn(C(C)C)c2n1 | 20.9 µM (active) |
| O=C(c1cncc(Br)c1)N1CCC(N2CCCC2)CC1 | inactive |
| Cc1c(NC(=O)OC[C@@H]2COCCN2)cn2ncnc(Nc3ccc4c(cnn4Cc4cccc(F)c4)c3)c12 | 20.9 µM (active) |
| CN1CCN(c2cc(C(=O)Nc3ccc4c(c3)-c3c(c(C(N)=O)nn3-c3ccc(F)cc3)CC4)c(Cl)cn2)CC1 | 16.6 µM (active) |
| C[C@@H]1CN(CC(=O)Nc2ccc3c(c2)Cc2cccc(-c4cc(=O)cc(N5CCOCC5)o4)c2S3)C[C@H](C)O1 | 18.7 µM (active) |
| COc1cc(-c2nn(C3CCC(N4CCN(C(C)=O)CC4)CC3)c3ncnc(N)c23)ccc1NC(=O)c1cc2ccccc2n1C (stereo not given) | 0.332 µM (active) |

Experiment: qHTS of pediatric cancer cell lines to identify multiple opportunities for drug repurposing: Primary screen for BT-12 cells (AID 1347101); also: nearly all actives have a fitted effect of over 25% in size
Settings: BT-12 viability, CellTiter-Glo luminescence, 48 h; series mostly up to 57.3 µM
Method in brief: as §1

| Structure (SMILES) | Potency |
| --- | --- |
| CCOC(=O)C1=C(C)NC2=C(C(=O)CC(C)(C)C2)C1c1ccc(-c2ccccc2)cc1 (stereo not given) | 24.3 µM (active) |
| COc1cc(C(C)C)c2c(c1)S(=O)(=O)N(COc1cc(=O)n3cccc(OCCN4CCCCC4)c3n1)C2=O | inactive |
| Cc1ccc2nc(NC(=O)CSc3nc4c(c(=O)n3-c3ccccc3)SCC4)sc2c1 | 5.44 µM (active) |
| Cc1c(C)n(Cc2ccc(-c3ccccc3C(=O)O)cc2)c2ccc(C(=O)N[C@@H](C)c3ccc([N+](=O)[O-])cc3)cc12 | 0.769 µM (active) |
| COC(=O)Nc1nc2ccc(C(=O)c3ccc(F)cc3)cc2[nH]1 | 1.72 µM (active) |
| C[C@]12CC[C@H](O)CC1=CCC1C2CC[C@]2(C)C(n3cnc4ccccc43)=CCC12 (stereo not given in full) | inactive |
| CNC(=O)c1ccc(-c2cnc3ncc(Cc4ccc5ncccc5c4)n3n2)cc1F | inactive |
| COc1cc2c(NC3CCN(C(C)C)CC3)nc(C3CCCCC3)nc2cc1OCCCN1CCCC1 | 27.3 µM (active) |
| CS(=O)(=O)c1ccc(-c2cnc(N)c(C(=O)Nc3ccccc3)n2)cc1 | inactive |
| CCc1cc2c(cc1N1CCC(N3CCOCC3)CC1)C(C)(C)c1[nH]c3cc(C#N)ccc3c1C2=O | inactive |
| CC(C)c1nn(-c2c(Cl)cccc2Cl)c2nc(Cc3ccc(OCCO)cc3)[nH]c(=O)c12 | 0.0544 µM (active) |
| Fc1cc(-c2cccc3ncc(-c4cnn(C5CCNCC5)c4)nc23)cc(F)c1CN1CCOCC1 | 27.3 µM (active) |
| CCN(CC)CCCCNc1ncc2cc(-c3cc(OC)cc(OC)c3)c(NC(=O)NC(C)(C)C)nc2n1 | 24.3 µM (active) |
| Cn1c(CNc2ccc(C(=N)N)cc2)nc2cc(C(=O)N(CCC(=O)O)c3ccccn3)ccc21 | inactive |
| N#CCNC(=O)c1ccc(-c2ccnc(Nc3ccc(N4CCOCC4)cc3)n2)cc1 | 17.2 µM (active) |
| O=C(c1cncc(Br)c1)N1CCC(N2CCCC2)CC1 | inactive |
| CC(C)CC(=O)Nc1n[nH]c2c1CN(C(=O)C1CCN(C)CC1)C2(C)C | 2.43 µM (active) |
| Cc1c(NC(=O)OC[C@@H]2COCCN2)cn2ncnc(Nc3ccc4c(cnn4Cc4cccc(F)c4)c3)c12 | 24.3 µM (active) |
| CCCNC(=O)Nc1ccc(Oc2ncnc3cc(OC)c(OC)cc23)cc1Cl | inactive |
| CN1CCN(c2cc(C(=O)Nc3ccc4c(c3)-c3c(c(C(N)=O)nn3-c3ccc(F)cc3)CC4)c(Cl)cn2)CC1 | 30.6 µM (active) |
